In the supplement of paper PMC11732987, “Enantioselective OTUD7B fragment discovery through chemoproteomics screening and high-throughput optimisation” (Communications Chemistry, 2025):

Key:
Test in all cases: log2 ratio of Biotin-Ahx-Ub-VS probe labelling (fragment/DMSO); higher = less target engagement (more negative = stronger competition), active = hit call of the paper (q ≤ 0.05, log2 ratio ≤ -1)
Details in all cases: compound concentration: 200 uM; treatment time: 3 h
USP42 = molecular target: T1, USP42 (UniProt Q9H9J4)
T1 sequence (whole entry): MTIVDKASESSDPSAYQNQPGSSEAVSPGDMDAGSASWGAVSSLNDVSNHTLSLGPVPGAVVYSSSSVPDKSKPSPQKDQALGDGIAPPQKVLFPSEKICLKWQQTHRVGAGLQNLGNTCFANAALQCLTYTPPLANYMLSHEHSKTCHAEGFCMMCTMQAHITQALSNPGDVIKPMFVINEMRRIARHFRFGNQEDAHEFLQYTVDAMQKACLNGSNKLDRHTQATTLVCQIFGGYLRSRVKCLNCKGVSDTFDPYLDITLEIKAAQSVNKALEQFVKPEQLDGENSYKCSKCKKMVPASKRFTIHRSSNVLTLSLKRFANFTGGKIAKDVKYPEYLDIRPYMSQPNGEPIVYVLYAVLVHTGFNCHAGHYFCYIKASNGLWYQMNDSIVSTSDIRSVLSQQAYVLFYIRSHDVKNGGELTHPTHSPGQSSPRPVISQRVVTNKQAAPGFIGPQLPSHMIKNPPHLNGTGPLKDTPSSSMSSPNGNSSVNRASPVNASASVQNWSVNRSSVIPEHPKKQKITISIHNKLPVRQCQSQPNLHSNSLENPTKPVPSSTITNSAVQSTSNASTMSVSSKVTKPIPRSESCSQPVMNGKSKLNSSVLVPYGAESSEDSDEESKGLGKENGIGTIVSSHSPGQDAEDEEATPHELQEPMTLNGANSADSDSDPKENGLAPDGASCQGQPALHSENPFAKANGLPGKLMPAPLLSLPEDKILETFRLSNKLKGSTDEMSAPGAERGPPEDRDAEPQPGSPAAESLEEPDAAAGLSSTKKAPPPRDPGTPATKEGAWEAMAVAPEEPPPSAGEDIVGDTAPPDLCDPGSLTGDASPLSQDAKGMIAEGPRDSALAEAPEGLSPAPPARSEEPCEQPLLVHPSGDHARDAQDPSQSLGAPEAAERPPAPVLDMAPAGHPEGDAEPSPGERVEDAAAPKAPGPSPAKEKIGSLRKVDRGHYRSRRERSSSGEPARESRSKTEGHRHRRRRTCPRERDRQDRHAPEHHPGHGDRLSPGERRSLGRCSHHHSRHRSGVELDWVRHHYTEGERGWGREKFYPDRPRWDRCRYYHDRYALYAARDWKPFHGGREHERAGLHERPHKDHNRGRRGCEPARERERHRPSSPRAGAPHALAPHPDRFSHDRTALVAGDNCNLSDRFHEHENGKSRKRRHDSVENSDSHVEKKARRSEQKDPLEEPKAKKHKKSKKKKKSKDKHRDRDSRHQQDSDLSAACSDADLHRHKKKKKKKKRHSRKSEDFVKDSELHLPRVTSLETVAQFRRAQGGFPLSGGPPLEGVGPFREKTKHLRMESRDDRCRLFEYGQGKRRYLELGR
Summary of the method: (§1)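 Using Biotin-Ahx-Ub-VS at 0.5 µM final for 1 h, DUBs were labelled in HEK293T lysate (495 µg per sample) that had first been treated in triplicate with fragment at 200 µM or vehicle for 3 h. NeutrAvidin enrichment, LysC and trypsin digestion and diaPASEF LC-MS/MS followed. Spectronaut label-free quantities were global-median-normalised. Values are average log2 fragment/vehicle ratios by unpaired t-test, using proteins with ≥2 unique peptides.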

USP46 = USP46 (UniProt P62068)
Sequence of USP46 (P62068 whole entry): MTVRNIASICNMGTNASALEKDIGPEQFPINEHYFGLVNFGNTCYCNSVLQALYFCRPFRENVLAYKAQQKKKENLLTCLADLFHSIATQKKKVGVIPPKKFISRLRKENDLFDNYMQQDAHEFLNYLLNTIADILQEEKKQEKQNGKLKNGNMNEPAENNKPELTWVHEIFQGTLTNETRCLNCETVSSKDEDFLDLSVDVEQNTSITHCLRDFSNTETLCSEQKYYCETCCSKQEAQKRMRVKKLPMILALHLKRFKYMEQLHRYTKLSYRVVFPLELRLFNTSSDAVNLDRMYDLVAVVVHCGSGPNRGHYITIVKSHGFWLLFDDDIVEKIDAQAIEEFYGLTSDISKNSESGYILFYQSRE
Summary of the method: as §1

USP47 = molecular target: T2, USP47 (UniProt Q96K76)
T2 sequence (whole entry): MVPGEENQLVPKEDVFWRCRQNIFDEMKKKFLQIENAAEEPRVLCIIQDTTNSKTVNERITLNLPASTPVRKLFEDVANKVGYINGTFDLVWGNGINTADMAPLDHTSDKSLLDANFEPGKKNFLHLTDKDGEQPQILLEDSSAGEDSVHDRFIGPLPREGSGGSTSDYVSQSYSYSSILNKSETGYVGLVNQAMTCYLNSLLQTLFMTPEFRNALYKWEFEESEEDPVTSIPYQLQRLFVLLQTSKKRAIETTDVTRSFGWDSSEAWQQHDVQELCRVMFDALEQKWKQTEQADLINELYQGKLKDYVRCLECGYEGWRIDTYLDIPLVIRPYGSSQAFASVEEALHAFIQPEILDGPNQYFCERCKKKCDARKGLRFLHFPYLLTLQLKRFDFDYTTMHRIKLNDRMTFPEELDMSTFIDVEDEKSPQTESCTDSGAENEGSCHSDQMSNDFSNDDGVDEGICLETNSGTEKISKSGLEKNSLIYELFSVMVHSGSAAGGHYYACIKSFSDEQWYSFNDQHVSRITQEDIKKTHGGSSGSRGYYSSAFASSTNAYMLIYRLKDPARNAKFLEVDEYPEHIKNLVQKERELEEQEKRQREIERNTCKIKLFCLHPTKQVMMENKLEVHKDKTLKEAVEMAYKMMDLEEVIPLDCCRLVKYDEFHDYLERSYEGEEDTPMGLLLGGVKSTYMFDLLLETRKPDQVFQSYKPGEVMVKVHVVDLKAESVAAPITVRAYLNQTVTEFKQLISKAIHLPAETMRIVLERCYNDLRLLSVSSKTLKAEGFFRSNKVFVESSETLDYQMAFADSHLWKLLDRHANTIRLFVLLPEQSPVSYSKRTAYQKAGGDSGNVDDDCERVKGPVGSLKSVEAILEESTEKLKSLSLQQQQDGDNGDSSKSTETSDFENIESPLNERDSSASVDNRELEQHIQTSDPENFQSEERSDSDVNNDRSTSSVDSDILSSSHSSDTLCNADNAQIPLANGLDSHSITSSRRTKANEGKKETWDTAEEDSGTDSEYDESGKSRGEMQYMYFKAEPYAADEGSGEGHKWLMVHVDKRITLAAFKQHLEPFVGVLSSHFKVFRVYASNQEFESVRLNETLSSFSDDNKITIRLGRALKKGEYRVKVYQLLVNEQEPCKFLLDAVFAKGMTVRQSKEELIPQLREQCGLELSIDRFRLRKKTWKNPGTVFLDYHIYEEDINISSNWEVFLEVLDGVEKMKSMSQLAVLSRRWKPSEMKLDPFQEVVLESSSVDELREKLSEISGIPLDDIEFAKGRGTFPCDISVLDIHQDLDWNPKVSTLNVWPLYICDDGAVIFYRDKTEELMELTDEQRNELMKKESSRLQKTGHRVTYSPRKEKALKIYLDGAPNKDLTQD
Summary of the method: as §1

USP48 = molecular target: T3, USP48 (UniProt Q86UV5)
T3 sequence (whole entry): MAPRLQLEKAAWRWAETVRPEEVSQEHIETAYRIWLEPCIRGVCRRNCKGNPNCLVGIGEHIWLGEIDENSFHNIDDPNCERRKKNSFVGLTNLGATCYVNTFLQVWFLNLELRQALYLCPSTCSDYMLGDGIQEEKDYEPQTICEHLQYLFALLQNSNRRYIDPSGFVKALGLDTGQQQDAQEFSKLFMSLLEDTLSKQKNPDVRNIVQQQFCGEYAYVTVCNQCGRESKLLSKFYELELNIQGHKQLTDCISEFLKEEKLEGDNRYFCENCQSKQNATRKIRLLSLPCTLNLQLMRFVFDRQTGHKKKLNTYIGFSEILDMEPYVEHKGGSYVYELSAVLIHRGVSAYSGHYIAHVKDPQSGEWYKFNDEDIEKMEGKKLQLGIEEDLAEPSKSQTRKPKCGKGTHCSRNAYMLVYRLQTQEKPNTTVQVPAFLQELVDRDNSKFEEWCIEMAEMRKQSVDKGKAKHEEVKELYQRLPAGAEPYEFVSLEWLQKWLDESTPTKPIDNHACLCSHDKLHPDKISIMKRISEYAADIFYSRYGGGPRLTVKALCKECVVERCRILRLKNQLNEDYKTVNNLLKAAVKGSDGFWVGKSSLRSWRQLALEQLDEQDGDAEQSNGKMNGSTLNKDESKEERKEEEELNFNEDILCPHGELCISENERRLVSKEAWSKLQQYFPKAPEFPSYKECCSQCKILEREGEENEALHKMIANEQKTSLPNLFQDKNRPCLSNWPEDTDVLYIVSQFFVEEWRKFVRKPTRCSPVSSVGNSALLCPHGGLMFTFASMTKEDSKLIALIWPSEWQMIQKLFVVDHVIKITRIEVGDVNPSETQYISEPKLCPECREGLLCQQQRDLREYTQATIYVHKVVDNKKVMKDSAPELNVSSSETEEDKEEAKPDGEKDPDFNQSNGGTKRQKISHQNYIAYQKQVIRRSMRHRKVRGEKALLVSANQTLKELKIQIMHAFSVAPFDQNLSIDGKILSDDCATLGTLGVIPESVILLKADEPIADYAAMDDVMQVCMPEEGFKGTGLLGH
Summary of the method: as §1

USP5 = molecular target: T4, USP5 (UniProt P45974)
T4 sequence (whole entry): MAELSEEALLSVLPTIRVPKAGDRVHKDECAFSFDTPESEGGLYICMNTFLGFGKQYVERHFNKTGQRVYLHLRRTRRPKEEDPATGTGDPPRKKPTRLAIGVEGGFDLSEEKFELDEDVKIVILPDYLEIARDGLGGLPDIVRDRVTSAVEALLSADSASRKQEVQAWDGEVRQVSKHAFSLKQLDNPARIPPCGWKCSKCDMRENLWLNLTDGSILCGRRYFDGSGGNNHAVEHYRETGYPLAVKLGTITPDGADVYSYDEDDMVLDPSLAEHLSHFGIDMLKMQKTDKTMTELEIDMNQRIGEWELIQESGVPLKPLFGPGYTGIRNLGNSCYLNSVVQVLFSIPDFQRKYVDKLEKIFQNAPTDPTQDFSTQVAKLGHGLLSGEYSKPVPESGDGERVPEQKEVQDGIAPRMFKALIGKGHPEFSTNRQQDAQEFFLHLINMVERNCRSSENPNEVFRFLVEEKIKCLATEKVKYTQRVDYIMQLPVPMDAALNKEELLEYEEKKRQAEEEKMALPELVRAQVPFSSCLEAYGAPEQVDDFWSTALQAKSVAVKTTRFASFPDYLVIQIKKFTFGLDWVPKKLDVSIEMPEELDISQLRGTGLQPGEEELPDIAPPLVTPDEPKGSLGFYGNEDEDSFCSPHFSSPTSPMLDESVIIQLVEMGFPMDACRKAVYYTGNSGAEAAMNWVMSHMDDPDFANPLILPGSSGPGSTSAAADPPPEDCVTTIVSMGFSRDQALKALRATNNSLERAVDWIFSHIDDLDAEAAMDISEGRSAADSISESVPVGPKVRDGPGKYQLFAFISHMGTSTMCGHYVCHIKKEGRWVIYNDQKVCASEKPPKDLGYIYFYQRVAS
Summary of the method: as §1

USP54 = USP54 (UniProt Q70EL1)
Sequence of USP54 (Q70EL1 whole entry): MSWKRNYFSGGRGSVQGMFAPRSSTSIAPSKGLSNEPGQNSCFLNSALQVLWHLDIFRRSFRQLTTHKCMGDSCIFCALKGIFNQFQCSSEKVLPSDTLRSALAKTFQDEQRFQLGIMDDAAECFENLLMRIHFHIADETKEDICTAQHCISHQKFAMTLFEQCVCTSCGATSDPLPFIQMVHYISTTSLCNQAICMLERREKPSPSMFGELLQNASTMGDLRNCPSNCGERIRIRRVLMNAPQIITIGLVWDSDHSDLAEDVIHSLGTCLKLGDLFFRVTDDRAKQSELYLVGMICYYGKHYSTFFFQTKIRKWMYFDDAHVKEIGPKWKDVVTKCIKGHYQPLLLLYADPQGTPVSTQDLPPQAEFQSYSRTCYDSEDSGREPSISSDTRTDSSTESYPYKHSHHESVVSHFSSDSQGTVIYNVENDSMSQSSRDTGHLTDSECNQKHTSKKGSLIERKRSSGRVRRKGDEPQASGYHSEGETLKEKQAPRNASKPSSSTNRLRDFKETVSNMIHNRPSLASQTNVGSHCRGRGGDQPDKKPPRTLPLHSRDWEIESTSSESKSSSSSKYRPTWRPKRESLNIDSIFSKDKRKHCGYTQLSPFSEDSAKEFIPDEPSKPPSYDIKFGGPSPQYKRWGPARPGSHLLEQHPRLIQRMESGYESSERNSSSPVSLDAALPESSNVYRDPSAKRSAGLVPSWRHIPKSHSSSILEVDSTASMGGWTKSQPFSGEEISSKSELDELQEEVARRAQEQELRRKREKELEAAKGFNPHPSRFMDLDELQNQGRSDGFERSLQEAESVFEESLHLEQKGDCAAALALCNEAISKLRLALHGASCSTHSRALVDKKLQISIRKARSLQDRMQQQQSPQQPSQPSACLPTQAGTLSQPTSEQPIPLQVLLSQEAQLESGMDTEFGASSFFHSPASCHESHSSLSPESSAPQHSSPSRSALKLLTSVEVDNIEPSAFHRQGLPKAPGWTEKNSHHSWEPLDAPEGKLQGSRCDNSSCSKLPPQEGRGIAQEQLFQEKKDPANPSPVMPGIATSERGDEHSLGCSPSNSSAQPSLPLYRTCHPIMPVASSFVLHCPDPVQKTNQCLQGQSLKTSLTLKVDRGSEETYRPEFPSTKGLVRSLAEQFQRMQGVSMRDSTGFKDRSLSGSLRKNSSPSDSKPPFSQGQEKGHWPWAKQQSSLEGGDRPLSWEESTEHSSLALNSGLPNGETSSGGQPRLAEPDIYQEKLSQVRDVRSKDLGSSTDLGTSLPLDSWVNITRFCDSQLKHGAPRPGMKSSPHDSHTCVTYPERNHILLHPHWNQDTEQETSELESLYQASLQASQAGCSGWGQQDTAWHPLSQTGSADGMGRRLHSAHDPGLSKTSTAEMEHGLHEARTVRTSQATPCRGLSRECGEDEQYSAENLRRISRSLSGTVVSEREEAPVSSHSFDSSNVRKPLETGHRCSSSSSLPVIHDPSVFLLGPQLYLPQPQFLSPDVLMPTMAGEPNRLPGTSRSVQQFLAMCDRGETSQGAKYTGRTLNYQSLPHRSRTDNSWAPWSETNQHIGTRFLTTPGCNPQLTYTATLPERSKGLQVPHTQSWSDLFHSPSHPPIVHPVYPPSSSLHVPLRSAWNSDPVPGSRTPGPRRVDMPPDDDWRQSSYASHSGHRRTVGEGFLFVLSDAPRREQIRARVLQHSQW
Summary of the method: as §1

USP7 = USP7 (UniProt Q93009)
Sequence of USP7 (Q93009 whole entry, looked up): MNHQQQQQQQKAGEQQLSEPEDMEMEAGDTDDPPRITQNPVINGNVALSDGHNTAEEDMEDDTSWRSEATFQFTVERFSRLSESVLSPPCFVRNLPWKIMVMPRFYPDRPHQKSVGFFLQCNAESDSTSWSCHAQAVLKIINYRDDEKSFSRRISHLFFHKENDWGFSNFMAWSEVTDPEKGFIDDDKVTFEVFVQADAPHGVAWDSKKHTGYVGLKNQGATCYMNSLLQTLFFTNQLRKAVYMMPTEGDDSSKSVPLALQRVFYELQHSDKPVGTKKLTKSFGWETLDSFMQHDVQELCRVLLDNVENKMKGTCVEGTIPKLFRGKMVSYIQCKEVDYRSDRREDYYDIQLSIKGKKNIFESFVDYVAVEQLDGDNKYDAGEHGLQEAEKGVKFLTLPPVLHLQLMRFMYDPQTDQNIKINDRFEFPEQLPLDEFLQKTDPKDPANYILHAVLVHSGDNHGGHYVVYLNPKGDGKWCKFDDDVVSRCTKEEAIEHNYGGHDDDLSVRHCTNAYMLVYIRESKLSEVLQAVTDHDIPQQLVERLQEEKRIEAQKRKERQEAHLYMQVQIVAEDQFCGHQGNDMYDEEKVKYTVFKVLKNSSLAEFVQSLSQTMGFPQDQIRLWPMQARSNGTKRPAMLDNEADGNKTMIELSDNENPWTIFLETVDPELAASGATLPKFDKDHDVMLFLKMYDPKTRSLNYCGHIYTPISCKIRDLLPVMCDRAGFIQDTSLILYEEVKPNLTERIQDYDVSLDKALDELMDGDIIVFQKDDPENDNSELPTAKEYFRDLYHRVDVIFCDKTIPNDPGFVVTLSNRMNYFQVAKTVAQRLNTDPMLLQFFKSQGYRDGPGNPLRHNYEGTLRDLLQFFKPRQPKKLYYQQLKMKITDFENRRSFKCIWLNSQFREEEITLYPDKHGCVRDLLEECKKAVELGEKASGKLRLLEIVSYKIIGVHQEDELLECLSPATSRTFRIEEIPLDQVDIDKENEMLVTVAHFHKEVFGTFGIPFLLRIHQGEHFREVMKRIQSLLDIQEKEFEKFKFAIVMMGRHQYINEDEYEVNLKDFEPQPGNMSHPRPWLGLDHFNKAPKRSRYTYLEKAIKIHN
Summary of the method: as §1

USP8 = molecular target: T5, USP8 (UniProt P40818)
T5 sequence (whole entry): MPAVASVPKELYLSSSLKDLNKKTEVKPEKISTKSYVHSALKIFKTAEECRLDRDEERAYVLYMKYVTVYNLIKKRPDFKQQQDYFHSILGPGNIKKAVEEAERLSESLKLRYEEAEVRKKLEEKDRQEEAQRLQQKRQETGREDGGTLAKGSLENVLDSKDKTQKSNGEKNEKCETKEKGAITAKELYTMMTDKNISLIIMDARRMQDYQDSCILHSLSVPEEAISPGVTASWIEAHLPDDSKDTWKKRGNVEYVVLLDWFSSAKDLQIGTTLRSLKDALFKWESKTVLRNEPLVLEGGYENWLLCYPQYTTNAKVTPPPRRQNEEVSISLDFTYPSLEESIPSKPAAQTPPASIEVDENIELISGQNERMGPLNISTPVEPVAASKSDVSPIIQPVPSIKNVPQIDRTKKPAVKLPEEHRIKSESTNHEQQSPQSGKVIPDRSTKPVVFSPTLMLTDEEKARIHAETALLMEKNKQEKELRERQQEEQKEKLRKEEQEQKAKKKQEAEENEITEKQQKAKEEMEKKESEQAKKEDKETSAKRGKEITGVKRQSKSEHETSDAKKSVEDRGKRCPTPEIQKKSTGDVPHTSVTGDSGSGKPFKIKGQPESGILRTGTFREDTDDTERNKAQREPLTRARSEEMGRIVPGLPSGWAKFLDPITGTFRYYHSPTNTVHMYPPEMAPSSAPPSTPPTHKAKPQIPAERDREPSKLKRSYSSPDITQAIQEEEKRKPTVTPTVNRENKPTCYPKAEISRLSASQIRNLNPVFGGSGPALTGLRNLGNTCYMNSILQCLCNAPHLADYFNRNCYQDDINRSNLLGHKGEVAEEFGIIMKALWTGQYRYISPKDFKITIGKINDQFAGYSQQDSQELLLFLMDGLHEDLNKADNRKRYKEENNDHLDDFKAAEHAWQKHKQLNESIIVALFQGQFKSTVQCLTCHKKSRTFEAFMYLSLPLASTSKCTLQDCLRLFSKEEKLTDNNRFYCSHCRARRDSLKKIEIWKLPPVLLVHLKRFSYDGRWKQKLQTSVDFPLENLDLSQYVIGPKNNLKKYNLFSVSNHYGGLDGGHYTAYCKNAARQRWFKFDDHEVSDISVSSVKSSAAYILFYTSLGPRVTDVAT
Summary of the method: as §1

USP9X = USP9X (UniProt Q93008)
Summary of the method: as §1

UniProt O00487 = molecular target: UniProt O00487
Sequence of UniProt O00487 (O00487 whole entry): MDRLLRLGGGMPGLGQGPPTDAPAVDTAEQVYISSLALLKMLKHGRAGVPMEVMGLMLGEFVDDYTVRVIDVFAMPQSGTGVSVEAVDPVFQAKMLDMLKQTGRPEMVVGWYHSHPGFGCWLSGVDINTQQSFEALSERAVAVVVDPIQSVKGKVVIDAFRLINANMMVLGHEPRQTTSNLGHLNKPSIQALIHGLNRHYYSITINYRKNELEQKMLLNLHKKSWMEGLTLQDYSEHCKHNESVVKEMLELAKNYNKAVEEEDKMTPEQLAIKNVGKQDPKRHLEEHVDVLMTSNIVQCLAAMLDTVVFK
Summary of the method: as §1

Measured: log2 ratio of Biotin-Ahx-Ub-VS probe labelling

Cc1cc(C2CCCN2C(=O)CCl)nn1C.Cl (stereo not given)
inactive: USP42 0.512 | USP46 -0.144 | USP47 -0.308 | USP48 -0.159 | USP5 -0.0636 | USP54 -0.39 | USP7 -0.329 | USP8 -0.274 | USP9X -0.131 | UniProt O00487 -0.229
